BoNT F protease: BoNT/F light chain protease inhibitors, primary screen, biochemical, flow cytometry, MLPCN library. AID 588497, 2011. inhibition, % at 10 µM. Multiplex microsphere protease cleavage assay. hit rate 0.22% among 360,000. Botulinum neurotoxin type F light chain protease (Clostridium botulinum); in the data active means inhibition above about 35%, passing the limit was not always enough; inconclusive means no clear call, values can overlap the other calls; further: plate controls were buffer without enzyme for full effect and enzyme alone for no effect
Anthrax LF prot: Bacillus anthracis LF protease inhibitors, primary screen, biochemical, multiplex microsphere, MLPCN library; Lethal factor (Bacillus anthracis), P15917; multiplex microsphere protease cleavage assay; inhibition, % at 10 µM; hit rate 0.12% among 360,000; AID 588501, 2011; further: plate controls were buffer without enzyme for full effect and enzyme alone for no effect
Target sequence (P15917 whole entry, looked up): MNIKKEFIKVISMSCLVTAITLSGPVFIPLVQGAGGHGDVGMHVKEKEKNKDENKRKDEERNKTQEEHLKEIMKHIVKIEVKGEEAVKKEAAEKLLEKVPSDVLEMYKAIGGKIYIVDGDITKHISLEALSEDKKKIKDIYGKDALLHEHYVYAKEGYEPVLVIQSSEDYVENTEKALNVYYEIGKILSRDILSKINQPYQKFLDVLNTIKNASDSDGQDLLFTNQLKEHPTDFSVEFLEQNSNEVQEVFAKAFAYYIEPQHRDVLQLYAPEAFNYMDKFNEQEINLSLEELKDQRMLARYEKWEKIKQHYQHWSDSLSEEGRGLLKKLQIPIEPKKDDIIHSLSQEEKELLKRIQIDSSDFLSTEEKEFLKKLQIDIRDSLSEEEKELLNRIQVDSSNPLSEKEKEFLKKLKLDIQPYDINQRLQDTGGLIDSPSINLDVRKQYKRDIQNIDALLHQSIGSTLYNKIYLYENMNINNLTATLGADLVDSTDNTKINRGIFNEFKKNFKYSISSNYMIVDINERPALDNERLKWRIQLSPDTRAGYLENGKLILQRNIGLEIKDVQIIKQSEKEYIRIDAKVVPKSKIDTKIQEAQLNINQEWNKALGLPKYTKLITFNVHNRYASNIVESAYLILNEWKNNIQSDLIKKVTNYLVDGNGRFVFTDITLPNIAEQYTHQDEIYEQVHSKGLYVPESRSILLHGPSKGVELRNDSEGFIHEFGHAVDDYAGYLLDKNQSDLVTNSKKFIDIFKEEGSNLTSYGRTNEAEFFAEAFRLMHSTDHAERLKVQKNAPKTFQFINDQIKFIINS
BoNT A protease: BoNT/A light chain protease inhibitors, primary screen, biochemical, flow cytometry, MLPCN library; Botulinum neurotoxin type A light chain protease (Clostridium botulinum A str. ATCC 3502); multiplex microsphere protease substrate cleavage; inhibition, % at 10 µM; hit rate 0.17% among 360,000; further: plate controls were buffer without enzyme for full effect and enzyme alone for no effect
Bead autofluor: flagged as autofluorescent in microsphere protease counterscreen. hit rate 3.1% among 360,000. compound autofluorescence counterscreen, microsphere flow cytometry; stronger effect = higher value. fluorescence intensity (concentration not given with the values); in the data active means fluorescence intensity above about 16000; inconclusive means no clear call, values can overlap the other calls
The depositor's hits bear a star; ? = inconclusive. A selection: hits, their analogues and other compounds. The true share with any hit is near 3.5%. Unless noted, no stated cut-off is given here; in the data, active means inhibition above about 30%; inconclusive means no clear call, values can overlap the other calls; inactive means below that.

SMILES | BoNT F protease | Anthrax LF prot | BoNT A protease | Bead autofluor
Cc1cc(C)c(C)c(S(=O)(=O)NCc2ccc(C(=O)N3CCN(C)CC3)cc2)c1C | -6 | 0 | 2 | 5394
CC(C)=C[C@H]1C[C@H](C)[C@H]2CC[C@H](C)c3c(O)c(O[C@H]4OC[C@H](O)[C@@H](O)[C@@H]4O)c(C)c1c32 | 4 | 6 | 0 | 4190
O=C(CCl)N1c2ccccc2Oc2ccc3ccccc3c21 | 11 | 35* | 31* | 3811
CN1CCN(c2ccccc2NC(=O)COc2ccc(Br)cc2)CC1 | 2 | -2 | 4 | 21142*
COc1ccccc1OCc1ccc(C(=O)N2N=C(C(F)F)CC2(O)C(F)F)o1 (stereo not given) | -4 | -1 | -3 | 16851*
O=C(COc1ccc2ccc(=O)oc2c1)Nc1ccc(CCO)cc1 | -8 | -2 | -3 | 5987
COc1ccc2c(c1)CCc1c(C(=O)N3CCOCC3)noc1-2 | 16 | -18 | 12 | 18054*
CCN1C(=O)C2(C(C(=O)c3cc4ccccc4o3)=C(O)C(=O)N2CCCN2CCOCC2)c2ccccc21 (stereo not given) | -8 | -2 | -1 | 6531
CCOC(=O)C1CCCN(c2c(NCCN(CC)c3ccccc3)c(=O)c2=O)C1 (stereo not given) | 4 | -7 | -1 | 6011
Cn1c(=O)c2cc(S(=O)(=O)NC(Cc3ccccc3)C(=O)NCc3ccco3)ccc2n(C)c1=O (stereo not given) | -5 | 6 | 0 | 5559
O=C(NCCCCCCNC(=O)OCCO)OCCO | -6 | -2 | 0 | 4578
O=C(Nc1ccn(Cc2c(F)c(F)c(F)c(F)c2F)n1)c1ccc(COc2ccccc2Cl)cc1 | -8 | -3 | -4 | 25404*
O=C(CSc1ncnc2c1oc1ccccc12)Nc1ccc2c(c1)OCCO2 | -4 | -2 | -4 | 17420*
CCc1ccc(NC(=O)c2cc(S(=O)(=O)N3CCCC3)ccc2F)cc1 | -3 | 4 | 0 | 3738
Cc1ccc(NC(=O)CSc2nnc(NC(=O)CN3CCOCC3)s2)cc1 | 5 | -2 | 0 | 16377*
CC(C)CCNC(=O)CSc1nc2ccsc2c(=O)n1NC(=O)c1ccccc1 | 2 | -3 | 1 | 21825*
COc1ccccc1NC(=O)NNC(=O)CCN1CCOCC1 | -8 | -4 | 0 | 5588
Cc1ccc(CC2(c3ccccc3)NC(=O)NC2=O)cc1 (stereo not given) | 2 | -6 | 0 | 3662
C=CCn1c(SCC(=O)NCCOC)nnc1-c1cc2c(s1)CCC(CC)C2 (stereo not given) | -8 | 0 | 0 | 2564
Cc1ccc(C(=O)C(OC(=O)COc2ccccc2C)c2ccccc2)cc1 (stereo not given) | -7 | -6 | -1 | 17155*
C=CC(C)Sc1nc2c(c(=O)n(C)c(=O)n2C)n1Cc1ccccc1Cl (stereo not given) | -9 | -9 | 0 | 5514
Brc1ccc(OCc2ccccc2)c(CNCc2ccncc2)c1 | -15 | -9 | -3 | 16749*
Cc1cc(C)n(-c2ccn(Cc3ccc(Cl)cc3Cl)c(=O)n2)n1 | -4 | -1 | -2 | 23685*
Cc1ccc(N2CCCn3c2cc(C)c(C#N)c3=O)cc1C | 2 | -5 | 2 | 21058*
Cc1ccc(C(=O)OCC(=O)N2CCOCC2)cc1 | 2 | -12 | -2 | 3492
SMILES | BoNT F protease | Anthrax LF prot | BoNT A protease | Bead autofluor
O=C(O)CCCc1nc(-c2ccccc2)no1 | -2 | -3 | 0 | 16634*
CCCn1c(O)c(N=NC(=O)c2cccnc2)c2cc(Br)ccc21 | 6 | -3 | 1 | 4227
CCn1cc(C(=O)C(F)(F)F)c2ccccc21 | 2 | 0 | 1 | 22281*
Cc1cc(O)cc(=O)n1Cc1ccccc1 | -8 | 6 | -1 | 5887
Cc1ccc(NC(=O)CCc2ccc(S(=O)(=O)N3CCOCC3)cc2)c(C)c1 | 3 | -8 | ? | 20854*
COc1cccc(-c2nnc(-c3ccc(C(F)(F)F)cc3)o2)c1OC | 11 | 6 | -1 | 9011
COc1cccc(/C=N/N2CCN(c3ccccc3OC)CC2)c1 | -5 | -5 | -4 | 24263*
CC(=O)Nc1cccc(NC(=O)C2C3C=CC(C3)C2C(=O)O)c1 (stereo not given) | -21 | 15 | 0 | 3641
O=C(CSCc1cccc(Br)c1)N1CCOCC1 | -5 | -1 | -2 | 23815*
O=C(c1ccco1)N1CCN(C(=O)C2CCN(S(=O)(=O)c3cccs3)CC2)CC1 | 6 | 5 | 4 | 18565*
COc1ccc(NC(=O)C2CCN(C(=O)c3ccccc3)CC2)c(OC)c1 | -12 | -5 | 0 | 8888
Cc1cccc(NC(=O)CSc2nc3ccccc3nc2N2CCCC2)c1C | 0 | -4 | 1 | 5729
Cc1ccc(N=Nc2c(C)[nH]n(C(N)=S)c2=O)cc1C | 0 | 0 | 2 | 2082
CCOc1ccc(S(=O)(=O)N2CCC(C(=O)NCc3cccnc3)CC2)cc1C | 8 | 2 | 2 | 4392
Cc1ccc(C(=O)NCC(=O)Nc2ccc(Cl)cc2)s1 | 4 | 3 | 0 | 4096
O=C(Nc1cc(C(F)(F)F)ccc1N1CCOCC1)C1Cc2ccccc2CN1C(=O)c1ccco1 (stereo not given) | -1 | 2 | 2 | 20221*
COc1ccc(N2C(=O)CCC(C(C)=O)=C2C)cc1 | 1 | -2 | ? | 22405*
C[C@H](CO)N1C[C@H](C)[C@@H](CN(C)C(=O)Nc2ccccc2)Oc2c(NS(=O)(=O)c3cccs3)cccc2C1=O | 2 | -5 | 0 | 2831
CCCS(=O)(=O)NC(=O)C1(C)CCCN(C(=O)c2ccc3ccccc3c2)C1 (stereo not given) | 3 | -13 | 0 | 3796
O=Cc1cn(Cc2ccc(F)cc2)c2ccccc12 | -3 | -1 | 0 | 2119
CC(C)OC(=O)CSc1nnc(-c2ccccn2)n1C | -6 | -4 | -1 | 17273*
Cc1c(/C=N/NC(=O)c2cc(=O)[nH]c(=O)[nH]2)c2ccccn2c1C(=O)c1ccccc1 | 5 | 1 | 3 | 19024*
CC1CC2(O)c3no[n+]([O-])c3CCC2N1O (stereo not given) | 3 | -1 | 2 | 22460*
Cn1ccnc1SCC(=O)Nc1cccc(C(F)(F)F)c1 | 1 | -8 | 1 | 9149
CCN(CC(=O)NCc1cccs1)C(=O)c1cccc(S(=O)(=O)N(CC)c2ccccc2)c1 | -1 | -7 | -1 | 3032
CCC(CC)C(=O)c1c[nH]c(C(=O)NCCCN2CCOCC2)c1 | -2 | -2 | ? | 23037*
CN(CCOc1ccc(Cl)cc1)C(=O)c1cc(-c2ccco2)nc2ccccc12 | -13 | -2 | -5 | 7235
O=C(Cn1cc(COc2ccc3ccccc3c2)nn1)NS(=O)(=O)c1cccc(OC(F)F)c1 | -1 | 1 | 0 | 2717
O=C(Nc1ccc(Cl)cc1)N1CCN(c2ccc3nnc(-c4ccc(F)cc4)n3n2)CC1 | -8 | -5 | -3 | 17296*
CCOc1ccc(-n2c(SCc3nc(-c4ccc(C)cc4)no3)nnc2-c2ccncc2)cc1 | 25 | -12 | 24 | 10666

Screens deposited in PubChem BioAssay by NMMLSC.
